Measurements: PubChem BioAssay (NCATS)
Records with an inconclusive call do not appear. Active and inactive are the calls of the source. Calls follow the shape of the dose curve; as a rule, active = well fitted inhibition curve with a large enough effect; inconclusive = small, poorly fitted or top-dose-only effect; inactive = flat fitted curve, though single readings scatter. Where a SMILES comes first, the peptide text is derived from it. The star is where a group is joined. Cbz = O=C(OCc1ccccc1)*; CH2Cl = ClC*

experiment: Primary qHTS for inhibitors of nuclear receptor binding SET domain protein 2 (NSD2) in an isogenic RCH-ACV NSD2 p.E1099K mutant (9B) (AID 1645876); settings: RCH-ACV (leukaemia line) NSD2 E1099K (9B) viability, CellTiter-Glo, 72 h; series mostly up to 44.9 µM; activity change, negative = viability loss: at the top concentration; also: nearly all actives have a fitted effect of over 70% in size
% is scaled to controls: 0 for no effect and ±100 for the full control effect; potency is read from the fitted curve at half-maximal effect.

| SMILES | Potency | activity change, negative = viability loss | outcome |
| --- | --- | --- | --- |
| CC1CCCC(O)CC(=O)c2c(O)cc(O)cc2CC(=O)O1 (stereo not drawn) | 8.01 µM (active) |  |  |
| Cn1cc(-c2cnn3c(N)c(Br)c(C4CCCNC4)nc23)cn1 (stereo not drawn) | 1.18 µM (active) |  |  |
| C=C1C(=O)OC2CC(C)C(CCC(C)=O)=CCC12 (stereo not drawn) | 18.3 µM (active) |  |  |
| C=C1CC2OC(=O)C(=C)C2C(O)/C=C(\C)CCC1O (stereo not drawn) | 18.3 µM (active) |  |  |
| CN(C)CCC(CSc1ccccc1)Nc1ccc(S(=O)(=O)NC(=O)c2ccc(N3CCN(Cc4ccccc4-c4ccc(Cl)cc4)CC3)cc2)cc1[N+](=O)[O-] (stereo not drawn) | 0.916 µM (active) |  |  |
| C=C1C(=O)O[C@@H]2[C@H]1CC[C@H](C)[C@]1(CCC(=O)O1)C2(C)O (stereo partly drawn) | 20.5 µM (active) |  |  |
| C/C(=C\CO[C@@H]1O[C@H](CO[C@H]2OC[C@](O)(CO)[C@H]2O)[C@@H](O)[C@H](O)[C@H]1O)C(C)(C)O |  | -11.3% [at 17.3 µM] (inactive) |  |
| CNc1nc(NCc2ccc(NS(C)(=O)=O)cc2Cl)cc(-c2ccccn2)n1 | 11.5 µM (active) |  |  |
| C=C1CC[C@@H]2[C@](C)(CO)[C@H](O)CC[C@@]2(C)[C@@H]1C/C=C1/C(=O)OCC1O (stereo partly drawn) | 14.5 µM (active) |  |  |
| CC(C)Oc1ccc(-c2cnc3c(-c4ccnc5ccccc45)cnn3c2)cc1 |  |  | inactive |
| CC(C)C[C@H](NC(=O)CNC(=O)OCc1ccccc1)C(=O)N[C@@H](Cc1ccccc1)C(=O)CCl (Cbz-Gly-Leu-Phe-CH2Cl) | 7.28 µM (active) |  |  |
| COc1ccc(-n2c(SCCCN3C(=O)c4cccc5cccc(c45)C3=O)nnc2-c2ccncc2)cc1 |  | -5.64% (inactive) |  |
| CCN1CCN(Cc2ccc(NC(=O)c3ccc(C)c(Oc4ccnc5[nH]ccc45)c3)cc2C(F)(F)F)CC1 | 0.713 µM (active) |  |  |
